In PubChem BioAssay AID588345 (Broad Institute, 2011):
Among all 1,300 compounds or so, about 850 (65%) were called active. About 1% were inconclusive and are not listed. The rule behind the calls is not given here. The set was probably picked from earlier hits. Only a sample is shown. Entries with a potency or affinity are not part of this list.

What follows are compounds tested against Dual specificity tyrosine-phosphorylation-regulated kinase 1A (Rattus norvegicus) (UniProt Q63470) (assay: Dyrk1A enzyme activity inhibition – biochemical, cherry-pick, plate reader, 2124-01, dose response (AID 588345)). Settings: Dyrk1A kinase biochemical assay; series mostly up to 12 µM; activity change, negative = inhibition: at the top concentration.

Activity change, negative = inhibition, inactive:
O=S1(=O)N=C(N(Cc2cccs2)c2ccc(O)cc2)c2ccccc21 -39.4%
CCCCC(=O)Nc1cc(Cl)ccc1C(=O)O 2.42%
CC(C)CC(NC(=O)C1CCC(C)CC1)C(=O)Nc1ccc2c(c1)OCCO2 (stereo not drawn) -0.401%
O=C(O)c1cc2ccccc2c2cc(Br)ccc12 6.75%
CCOCC(=O)Nc1nc2c(s1)C(=O)CC(C)(C)C2 -6.16%
O=C1CCCc2c1cc(C(=O)NCCCN1CCOCC1)c(=O)n2-c1ccc(Cl)cc1 15.7%
CCOc1ccccc1C(=O)Nc1ccccc1C(N)=O 16.9%
c1ccc2c(-c3nc(C4CCCCC4)no3)cc(-c3ccncc3)nc2c1 -12.2%
COc1cccc(C(=O)NNC(=O)/C=C/c2ccccc2)c1 -0.825%
O=C(/C=C/c1ccccc1)Nc1cccc(C(=O)NC2CC2)c1 -23.3%
O=C(O)/C=C/c1ccc2noc(-c3ccccc3)c2c1 9.02%
Nc1nonc1-n1nnc(C(=O)N/N=C\c2ccncc2)c1CN1CCCCC1 16.2%
COc1cc2cnc(-c3ccccc3)c(-c3ccc([N+](=O)[O-])cc3)c2cc1OC 5.36%
COC(=O)CSc1nc(N)c(C#N)c(C(C)C)c1C#N 4.01%
COc1ccc2nc3c(cc2c1)c(NC(=O)C1CCCO1)nn3CC(C)C (stereo not drawn) -39%
N#Cc1nc(-c2cccs2)oc1NCc1ccccc1Cl 4.98%
Cc1cccc(Cl)c1OCCCCn1ccnc1 -0.832%
c1cncc(-c2nc(NCCCn3ccnc3)c3ccccc3n2)c1 -32%
COc1cc(O)c2c(=O)c3c(O)ccc(O)c3oc2c1 15.1%
O=C(NN1C(=O)/C(=C/c2ccc(O)c([N+](=O)[O-])c2)SC1=S)c1ccccc1Cl 12.1%
CCCCOc1cccc(C(=O)NC(=S)Nc2ccc(Cl)c(C(=O)O)c2)c1 4.19%
CC(C)c1nnc(NC(=O)Cn2nc(-c3ccc4c(c3)OCCO4)ccc2=O)s1 5.79%
CSCC(=O)Nc1nc(-c2ccc3c(c2)OCCO3)cs1 -45.8%
CCC(=O)Nc1nc(-c2ccc3c(c2)OCCO3)cs1 -27.9%
c1ccc(Cc2nnc3sc(-c4ccc5c(c4)OCCO5)nn23)cc1 2.39%
Cn1nnnc1Sc1ncnc2scc(-c3ccc[nH]3)c12 6.62%
COCCCN(C(C)=O)c1nc(-c2ccc(OC)cc2)cs1 1.75%
CCCn1cnc2scc(-c3ccc(OC)cc3)c2c1=O 8.44%
COc1cc(CO)cc(Br)c1OCc1cccnc1 -1.47%
COc1cccc(/C=N/n2c(COc3ccccc3)n[nH]c2=S)c1O -73.5%
COC(=O)C1=C(C)N(CCCC(=O)O)C(=O)NC1c1ccc(Cl)cc1 (stereo not drawn) 1.53%
COc1ccc(-n2c(C)nc3cc(C(=O)NCc4ccco4)ccc32)cc1 6.49%
COc1ccc(-n2c(C)nc3cc(C(=O)NCc4ccc5c(c4)OCO5)ccc32)cc1 -5.27%
